In assay [1] the target is Vascular endothelial growth factor receptor 3 (Homo sapiens) (UniProt P35916). The following applies: at 10 µM.
Assay [2] deals with Macrophage colony-stimulating factor 1 receptor (Homo sapiens) (UniProt P07333). The following applies: at 1 µM.
Assay [3] shares this target. The following applies: at 10 µM.
Assay [4] concerns the target Tyrosine-protein kinase Fyn (Homo sapiens) (UniProt P06241). The following applies: at 1 µM.
Assay [5] shares this target. The following applies: at 10 µM.
The target in assay [6] is T1, Mitogen-activated protein kinase kinase kinase kinase 2 (Homo sapiens) (UniProt Q12851).
T1 sequence (whole entry): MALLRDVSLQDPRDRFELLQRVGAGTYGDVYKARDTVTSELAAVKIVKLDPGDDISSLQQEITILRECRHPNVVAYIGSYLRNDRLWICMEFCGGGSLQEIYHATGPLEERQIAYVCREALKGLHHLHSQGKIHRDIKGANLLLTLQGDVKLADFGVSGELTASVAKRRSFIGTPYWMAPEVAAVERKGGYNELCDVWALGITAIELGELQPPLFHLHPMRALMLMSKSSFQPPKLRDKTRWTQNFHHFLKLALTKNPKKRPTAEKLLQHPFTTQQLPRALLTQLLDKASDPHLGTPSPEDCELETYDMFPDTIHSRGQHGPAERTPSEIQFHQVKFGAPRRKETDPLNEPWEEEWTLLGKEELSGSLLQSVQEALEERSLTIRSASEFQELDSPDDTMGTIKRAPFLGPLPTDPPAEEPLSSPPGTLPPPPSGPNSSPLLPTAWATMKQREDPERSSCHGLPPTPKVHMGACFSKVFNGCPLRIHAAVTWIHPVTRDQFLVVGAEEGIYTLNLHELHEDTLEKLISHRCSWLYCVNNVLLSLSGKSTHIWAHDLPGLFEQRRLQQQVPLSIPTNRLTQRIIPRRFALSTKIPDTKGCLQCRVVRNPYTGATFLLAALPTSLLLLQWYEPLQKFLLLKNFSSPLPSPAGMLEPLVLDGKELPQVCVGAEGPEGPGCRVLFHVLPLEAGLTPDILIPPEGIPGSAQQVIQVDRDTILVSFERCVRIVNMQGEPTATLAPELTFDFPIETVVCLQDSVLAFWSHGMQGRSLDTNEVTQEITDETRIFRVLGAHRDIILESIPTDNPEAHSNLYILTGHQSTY
The following applies: at 1 µM.

The target in assay [7] is T1, Mitogen-activated protein kinase kinase kinase kinase 2 (Homo sapiens). The following applies: at 10 µM.
In assay [8] the target is G protein-coupled receptor kinase 5 (Homo sapiens) (UniProt P34947). The following applies: at 10 µM.
Sequence of G protein-coupled receptor kinase 5 (Homo sapiens) (P34947 whole entry, looked up): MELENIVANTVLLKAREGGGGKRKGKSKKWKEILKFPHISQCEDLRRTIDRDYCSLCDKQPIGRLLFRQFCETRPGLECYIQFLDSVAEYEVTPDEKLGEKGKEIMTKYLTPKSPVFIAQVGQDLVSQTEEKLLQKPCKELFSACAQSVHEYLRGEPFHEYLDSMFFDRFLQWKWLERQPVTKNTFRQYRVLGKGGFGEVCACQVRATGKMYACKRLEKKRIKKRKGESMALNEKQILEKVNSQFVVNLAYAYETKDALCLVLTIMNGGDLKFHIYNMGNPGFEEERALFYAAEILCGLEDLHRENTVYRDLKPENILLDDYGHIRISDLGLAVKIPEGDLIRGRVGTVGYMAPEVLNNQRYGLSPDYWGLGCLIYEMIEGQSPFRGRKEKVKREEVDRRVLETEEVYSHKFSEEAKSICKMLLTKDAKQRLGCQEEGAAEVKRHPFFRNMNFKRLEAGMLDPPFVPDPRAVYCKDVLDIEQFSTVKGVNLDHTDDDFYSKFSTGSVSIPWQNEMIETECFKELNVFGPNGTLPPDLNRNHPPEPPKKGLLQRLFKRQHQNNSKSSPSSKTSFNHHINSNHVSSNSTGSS
Assay [9] deals with G protein-coupled receptor kinase 6 (Homo sapiens) (UniProt P43250). The following applies: at 10 µM.
Sequence of G protein-coupled receptor kinase 6 (Homo sapiens) (P43250 whole entry, looked up): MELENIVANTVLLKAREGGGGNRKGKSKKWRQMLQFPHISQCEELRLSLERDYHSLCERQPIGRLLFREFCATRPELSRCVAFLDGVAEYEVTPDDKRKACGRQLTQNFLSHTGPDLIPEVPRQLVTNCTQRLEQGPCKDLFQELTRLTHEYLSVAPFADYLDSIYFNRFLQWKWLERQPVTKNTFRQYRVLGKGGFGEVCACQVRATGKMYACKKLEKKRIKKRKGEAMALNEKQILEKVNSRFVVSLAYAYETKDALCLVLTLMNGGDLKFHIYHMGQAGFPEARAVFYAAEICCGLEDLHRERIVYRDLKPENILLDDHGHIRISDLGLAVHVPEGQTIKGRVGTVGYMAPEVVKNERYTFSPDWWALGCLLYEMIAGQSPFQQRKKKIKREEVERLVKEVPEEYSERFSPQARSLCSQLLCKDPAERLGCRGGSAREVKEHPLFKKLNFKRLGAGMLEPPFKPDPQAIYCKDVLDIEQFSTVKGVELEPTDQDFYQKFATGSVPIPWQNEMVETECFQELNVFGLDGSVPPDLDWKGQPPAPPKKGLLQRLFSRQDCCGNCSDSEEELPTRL
The target in assay [10] is T2, Rhodopsin kinase GRK7 (Homo sapiens) (UniProt Q8WTQ7).
T2 sequence (whole entry): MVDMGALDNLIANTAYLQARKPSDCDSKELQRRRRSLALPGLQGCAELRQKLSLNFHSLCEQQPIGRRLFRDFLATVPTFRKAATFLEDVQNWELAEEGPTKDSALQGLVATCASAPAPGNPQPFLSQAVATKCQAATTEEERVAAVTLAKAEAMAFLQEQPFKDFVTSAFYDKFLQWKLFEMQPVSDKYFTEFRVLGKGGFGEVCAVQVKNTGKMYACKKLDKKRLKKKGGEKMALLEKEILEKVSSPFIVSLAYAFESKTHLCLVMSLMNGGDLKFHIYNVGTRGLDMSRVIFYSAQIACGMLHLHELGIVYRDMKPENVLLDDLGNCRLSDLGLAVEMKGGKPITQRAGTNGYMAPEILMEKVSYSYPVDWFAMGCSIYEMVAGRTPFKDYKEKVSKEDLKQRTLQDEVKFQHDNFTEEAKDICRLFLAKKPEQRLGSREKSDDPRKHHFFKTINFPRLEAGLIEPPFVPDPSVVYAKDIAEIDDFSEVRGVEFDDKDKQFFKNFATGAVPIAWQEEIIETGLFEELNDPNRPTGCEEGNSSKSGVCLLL
The following applies: at 1 µM.

Assay [11] deals with T2, Rhodopsin kinase GRK7 (Homo sapiens). The following applies: at 10 µM.
In assay [12] the target is Homeodomain-interacting protein kinase 1 (Homo sapiens) (UniProt Q86Z02). The following applies: at 1 µM.
For assay [13] the target is unchanged. The following applies: at 10 µM.
The target in assay [14] is Homeodomain-interacting protein kinase 2 (Homo sapiens) (UniProt Q9H2X6). The following applies: at 1 µM.
Sequence of Homeodomain-interacting protein kinase 2 (Homo sapiens) (Q9H2X6 whole entry, looked up): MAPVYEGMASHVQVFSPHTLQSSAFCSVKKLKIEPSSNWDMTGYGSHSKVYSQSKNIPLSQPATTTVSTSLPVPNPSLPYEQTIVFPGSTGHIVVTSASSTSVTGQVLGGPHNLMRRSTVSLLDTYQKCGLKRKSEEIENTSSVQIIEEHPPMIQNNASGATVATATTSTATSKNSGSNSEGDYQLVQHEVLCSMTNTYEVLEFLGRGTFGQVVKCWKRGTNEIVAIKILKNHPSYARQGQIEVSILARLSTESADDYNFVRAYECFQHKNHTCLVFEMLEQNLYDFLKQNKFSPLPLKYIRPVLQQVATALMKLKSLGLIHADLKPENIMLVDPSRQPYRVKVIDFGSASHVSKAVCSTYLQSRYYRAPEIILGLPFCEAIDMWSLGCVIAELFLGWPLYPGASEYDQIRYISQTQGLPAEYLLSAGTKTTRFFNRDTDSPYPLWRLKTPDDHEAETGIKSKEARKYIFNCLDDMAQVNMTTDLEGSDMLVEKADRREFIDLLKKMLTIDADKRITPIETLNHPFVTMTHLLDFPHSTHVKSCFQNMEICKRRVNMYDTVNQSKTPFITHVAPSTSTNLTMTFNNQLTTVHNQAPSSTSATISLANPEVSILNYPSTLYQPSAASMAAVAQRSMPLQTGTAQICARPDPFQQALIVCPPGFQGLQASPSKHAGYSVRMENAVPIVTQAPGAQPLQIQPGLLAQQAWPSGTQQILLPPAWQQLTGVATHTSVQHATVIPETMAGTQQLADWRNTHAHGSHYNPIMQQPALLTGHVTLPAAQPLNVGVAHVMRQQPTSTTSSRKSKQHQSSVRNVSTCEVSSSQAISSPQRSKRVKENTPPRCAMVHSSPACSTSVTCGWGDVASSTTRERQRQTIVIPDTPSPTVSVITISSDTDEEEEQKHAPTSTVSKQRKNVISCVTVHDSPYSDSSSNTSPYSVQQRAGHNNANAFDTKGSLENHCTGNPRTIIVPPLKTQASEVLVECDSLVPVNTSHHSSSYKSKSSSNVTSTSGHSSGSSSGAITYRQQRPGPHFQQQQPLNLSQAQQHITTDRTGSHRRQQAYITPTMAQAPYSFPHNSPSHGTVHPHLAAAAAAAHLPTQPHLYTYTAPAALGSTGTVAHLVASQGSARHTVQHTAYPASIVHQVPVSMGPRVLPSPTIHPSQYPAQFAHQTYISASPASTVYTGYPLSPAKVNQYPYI
For assay [15] the target is unchanged. The following applies: at 10 µM.
The target in assay [16] is Homeodomain-interacting protein kinase 3 (Homo sapiens) (UniProt Q9H422). The following applies: at 1 µM.
For assay [17], the target named is Glycogen synthase kinase-3 alpha (Homo sapiens) (UniProt P49840). The following applies: at 1 µM.
Sequence of Glycogen synthase kinase-3 alpha (Homo sapiens) (P49840 2-483 limits assumed): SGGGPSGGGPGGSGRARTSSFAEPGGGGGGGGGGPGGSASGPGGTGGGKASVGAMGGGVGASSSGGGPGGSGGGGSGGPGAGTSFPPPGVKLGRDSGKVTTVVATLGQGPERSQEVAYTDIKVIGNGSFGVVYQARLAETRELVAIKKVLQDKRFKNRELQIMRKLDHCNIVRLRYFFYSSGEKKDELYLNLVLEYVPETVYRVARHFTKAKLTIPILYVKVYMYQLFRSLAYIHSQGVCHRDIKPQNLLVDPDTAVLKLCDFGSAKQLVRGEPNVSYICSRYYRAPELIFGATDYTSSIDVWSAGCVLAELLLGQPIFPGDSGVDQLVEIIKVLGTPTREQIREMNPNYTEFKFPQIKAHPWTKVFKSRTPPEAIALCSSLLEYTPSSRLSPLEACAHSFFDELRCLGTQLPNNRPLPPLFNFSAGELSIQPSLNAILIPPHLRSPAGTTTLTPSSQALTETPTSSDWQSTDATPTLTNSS
Assay [18] has the same target. The following applies: at 10 µM.
The target in assay [19] is Glycogen synthase kinase-3 beta (Homo sapiens) (UniProt P49841). The following applies: at 1 µM.
Assay [20] shares this target. The following applies: at 10 µM.

Consider 13 molecules from ChEMBL document CHEMBL2218924, “A broad activity screen in support of a chemogenomic map for kinase signalling research and drug discovery” (Biochem J, 2013).

Sequence of Vascular endothelial growth factor receptor 3 (Homo sapiens) (P35916 whole entry): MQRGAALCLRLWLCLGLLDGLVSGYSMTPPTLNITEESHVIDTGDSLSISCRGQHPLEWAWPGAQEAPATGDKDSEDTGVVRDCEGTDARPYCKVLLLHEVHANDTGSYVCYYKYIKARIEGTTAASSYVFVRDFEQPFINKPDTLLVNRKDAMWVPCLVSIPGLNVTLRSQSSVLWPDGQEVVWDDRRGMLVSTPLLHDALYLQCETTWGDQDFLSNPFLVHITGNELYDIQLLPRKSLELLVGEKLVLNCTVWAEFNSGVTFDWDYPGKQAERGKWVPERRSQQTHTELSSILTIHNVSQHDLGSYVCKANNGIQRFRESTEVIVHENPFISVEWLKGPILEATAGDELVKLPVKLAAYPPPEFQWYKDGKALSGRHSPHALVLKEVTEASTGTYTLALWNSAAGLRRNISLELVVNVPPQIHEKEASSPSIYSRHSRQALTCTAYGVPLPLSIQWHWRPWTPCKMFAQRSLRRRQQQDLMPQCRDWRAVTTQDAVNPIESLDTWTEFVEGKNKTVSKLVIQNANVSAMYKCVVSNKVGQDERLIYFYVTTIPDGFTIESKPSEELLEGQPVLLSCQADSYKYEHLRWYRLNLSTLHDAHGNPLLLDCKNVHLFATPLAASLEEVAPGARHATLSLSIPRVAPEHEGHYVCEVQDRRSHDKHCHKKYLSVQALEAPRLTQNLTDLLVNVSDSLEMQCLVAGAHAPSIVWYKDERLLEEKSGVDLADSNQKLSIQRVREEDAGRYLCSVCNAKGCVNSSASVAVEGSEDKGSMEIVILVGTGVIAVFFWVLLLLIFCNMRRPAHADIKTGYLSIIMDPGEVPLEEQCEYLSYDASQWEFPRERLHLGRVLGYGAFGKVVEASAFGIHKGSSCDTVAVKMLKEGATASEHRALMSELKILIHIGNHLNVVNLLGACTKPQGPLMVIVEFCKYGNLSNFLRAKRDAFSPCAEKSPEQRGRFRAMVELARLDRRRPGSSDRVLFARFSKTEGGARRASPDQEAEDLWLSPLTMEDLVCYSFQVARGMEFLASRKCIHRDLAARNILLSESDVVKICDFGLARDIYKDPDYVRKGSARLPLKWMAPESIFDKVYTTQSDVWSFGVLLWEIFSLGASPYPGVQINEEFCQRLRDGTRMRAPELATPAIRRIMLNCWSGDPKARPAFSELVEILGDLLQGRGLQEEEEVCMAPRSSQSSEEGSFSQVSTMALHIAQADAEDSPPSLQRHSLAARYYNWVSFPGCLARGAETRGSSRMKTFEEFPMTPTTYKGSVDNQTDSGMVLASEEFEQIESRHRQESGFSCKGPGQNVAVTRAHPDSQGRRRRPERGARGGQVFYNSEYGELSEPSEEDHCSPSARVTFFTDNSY
Sequence of Tyrosine-protein kinase Fyn (Homo sapiens) (P06241 2-537 limits assumed): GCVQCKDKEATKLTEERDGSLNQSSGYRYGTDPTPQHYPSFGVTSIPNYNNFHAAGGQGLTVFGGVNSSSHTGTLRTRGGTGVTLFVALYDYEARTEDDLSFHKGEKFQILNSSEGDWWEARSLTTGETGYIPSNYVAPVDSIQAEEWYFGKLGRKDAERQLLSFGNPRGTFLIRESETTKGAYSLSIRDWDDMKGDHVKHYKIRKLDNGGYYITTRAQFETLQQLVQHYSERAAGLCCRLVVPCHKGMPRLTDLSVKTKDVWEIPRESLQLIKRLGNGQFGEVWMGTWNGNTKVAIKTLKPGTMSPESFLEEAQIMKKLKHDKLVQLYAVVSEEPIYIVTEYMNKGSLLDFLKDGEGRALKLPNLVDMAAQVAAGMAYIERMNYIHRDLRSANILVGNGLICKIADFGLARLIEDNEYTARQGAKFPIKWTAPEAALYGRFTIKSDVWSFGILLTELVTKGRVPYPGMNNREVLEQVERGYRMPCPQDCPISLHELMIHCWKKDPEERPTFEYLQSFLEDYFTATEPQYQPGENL

Regarding `CCN(CC)CCNC(=O)c1c(C)[nH]c(/C=C2\C(=O)Nc3ccc(Cl)cc32)c1C`, the residual activity in [1] was determined as 1%; in [2], 0%; in [3], 0%; in assay [4], 6%; in assay [5], 1%; in assay [6], 5%. The residual activity is 0% in assay [7]; 33% in assay [8]; 17% in assay [9]; 57% in [10]; 9% in assay [11]; 32% in assay [12]. In addition, the residual activity in assay [13] came out at 4%; in [14], 6%; in assay [15], 1%; in assay [16], 9%.

Turning to `CCCCc1c(-c2ccc(OC)cc2)[nH]c2nccnc12`, the residual activity was found to be 3% in assay [1]; 14% in assay [2]; 8% in assay [3]; 40% in assay [4]; 37% in assay [5]; 22% in assay [6]. In addition, the residual activity in assay [7] was found to be 32%; in [10] it was 77%; in assay [11], 92%; in [17], 46%; in assay [18] it was 41%; in [19], 52%. Also, the figures for the residual activity in [20], in assay [15] and in assay [16] were 71%, 90% and 106%, respectively.

Turning to `CN(C)S(=O)(=O)c1ccc2c(c1)/C(=C/c1cc3c([nH]1)CCCC3)C(=O)N2`, the residual activity was found to be 46% in assay [1]; 4% in assay [2]; 0% in [3]; 22% in [4]; 24% in assay [5]; 5% in [6]. The residual activity in assay [7] is 5%; in assay [8], 84%; in assay [11] it was 78%; in [17], 97%; in assay [18], 94%; in assay [19], 112%. Besides, the residual activity in assay [20] was 94%; in assay [14], 97%; in [15] it was 90%; in [16], 99%.

Consider `NC(=O)Nc1sc(-c2ccc(F)cc2)cc1C(N)=O`, for which the residual activity turned out to be 0% in assay [1]; 11% in [2]; 2% in assay [3]; 24% in assay [4]; 5% in assay [5]; 25% in assay [6]. The residual activity is 5% in assay [7]; 82% in assay [8]; 74% in [9]; 67% in [10]; 19% in assay [11]; 64% in assay [17]. For the same molecule, the residual activity in assay [18] worked out at 29%; in assay [12], 106%; in assay [13], 87%; in assay [14], 94%; in assay [15] it was 67%; in assay [16] it was 100%.

Turning to `O=C1NC(=O)C(c2c[nH]c3ccccc23)=C1c1c[nH]c2ccccc12`, the residual activity stood at 1% in [1]; 82% in assay [2]; 32% in assay [3]; 83% in assay [4]; 29% in assay [5]; 80% in [6]. The residual activity amounted to 19% in [7]; 68% in [9]; 78% in assay [10]; 20% in [11]; 19% in [17]; 4% in assay [18]. Besides, the residual activity in assay [19] is 31%; in [20] it was 6%; in assay [14], 76%; in assay [15] it was 15%.

For the molecule `O=C1Cc2c([nH]c3ccc([N+](=O)[O-])cc23)-c2ccccc2N1`, the residual activity in [1] is 32%; in assay [2] it was 33%; in assay [3] it was 26%; in assay [4], 20%; in assay [5] it was 0%; in assay [6] it was 2%. Besides, the residual activity is 5% in assay [7]; 1% in assay [17]; 2% in [18]; -1% in assay [19]; 3% in [20]; 109% in assay [12]. Moreover, in assay [13], the residual activity was determined as 100%.

Consider `CC(C)c1nn(-c2c(Cl)cccc2Cl)c2nc(Cc3ccc(OCCO)cc3)[nH]c(=O)c12`, for which the residual activity is 56% in assay [1]; 62% in [2]; 51% in assay [3]; 67% in [4]; 74% in [5]; 99% in assay [6]. Moreover, the residual activity came out at 70% in [7]; 78% in assay [8]; 86% in assay [9]; 93% in [10]; 80% in [11]; 66% in [17]. Moreover, the residual activity stood at 13% in assay [18]; 51% in assay [19]; 45% in assay [20]; 104% in assay [12]; 98% in assay [13]; 99% in assay [14]. Further, the residual activity in assay [15] amounted to 89%; in assay [16], 107%.

In the case of `COc1cc2nccc(Oc3ccc(NC(=O)Nc4cc(C)on4)c(Cl)c3)c2cc1OC`, the residual activity is -1% in assay [1]; 0% in assay [2]; 0% in assay [3]; 5% in assay [4]; 1% in assay [5]; 47% in [6]. For the same molecule, the residual activity amounted to 17% in [7]; 104% in assay [8]; 105% in [10]; 107% in assay [17]; 123% in assay [18]; 96% in [12]. For the same molecule, the residual activity in assay [13] was found to be 106%.

Consider `Nc1ncnc2c1c(-c1ccc(Oc3ccccc3)cc1)cn2C1CCCC1`, for which the residual activity came out at 0% in [1]; 18% in assay [2]; 1% in assay [3]; 0% in assay [4]; 0% in [5]; 87% in assay [6]. The residual activity in assay [7] was 54%; in assay [8], 89%; in [9], 73%; in assay [10] it was 87%; in [11], 69%; in assay [17], 104%. Besides, the residual activity in assay [18] was 112%; in assay [19] it was 88%; in assay [12] it was 86%; in assay [13] it was 98%; in assay [14] it was 96%; in assay [15], 75%. The residual activity in [16] was determined as 86%.

In the case of `Nc1n[nH]c2nc3ccccc3nc12`, the residual activity in assay [1] was 44%; in assay [2], 74%; in assay [3] it was 66%; in assay [4], 73%; in [5] it was 73%; in [6], 78%. For the same molecule, the residual activity in [7] was 37%; in assay [8] it was 94%; in assay [9] it was 85%; in [17], 81%; in [18], 50%; in assay [19], 100%. Besides, the residual activity amounted to 80% in assay [20], 87% in [13], 98% in assay [14] and 59% in assay [15].

Regarding `O=c1cc(N2CCNCC2)oc2c(-c3ccccc3)cccc12`, the residual activity in assay [1] was found to be 90%; in assay [2], 61%; in assay [3], 78%; in assay [4], 88%; in assay [5], 88%; in [6], 90%. Moreover, the residual activity came out at 83% in assay [7]; 104% in assay [8]; 84% in assay [9]; 95% in assay [10]; 84% in assay [11]; 78% in assay [19]. The residual activity in assay [20] is 84%; in assay [12] it was 101%; in assay [13] it was 96%; in [14], 97%; in assay [15] it was 90%; in assay [16], 90%.

With `CCCC(=O)Oc1ccc2[nH]c(C(=O)c3cc4ccccc4[nH]3)cc2c1`, the residual activity is 68% in [1]; 78% in assay [2]; 83% in [3]; 78% in assay [4]; 89% in [5]; 86% in [6]. Further, the residual activity was 70% in [7]; 95% in assay [8]; 78% in assay [9]; 93% in [10]; 82% in [11]; 125% in [18]. For the same molecule, the residual activity in [19] came out at 99%; in assay [20], 95%; in assay [12], 98%; in [13], 103%; in assay [14], 102%; in assay [15], 100%. The residual activity in [16] came out at 93%.

`O=C(NC(NC(=S)Nc1ccc(F)c([N+](=O)[O-])c1)C(Cl)(Cl)Cl)C(c1ccccc1)c1ccccc1` (stereo unspecified): the residual activity in [1] came to 76%; in [2], 89%; in [3], 71%; in [4], 104%; in [5] it was 58%; in assay [6], 88%. Further, the residual activity amounted to 74% in assay [7]; 100% in assay [8]; 87% in assay [9]; 86% in [10]; 98% in assay [11]; 89% in [18]. Besides, the residual activity is 99% in [12]; 93% in assay [13]; 104% in assay [14]; 77% in assay [15]; 96% in assay [16].
